# Source: PubChem (Sanford-Burnham Center for Chemical Genomics)
# CD11b adhes enh: increases human CD11b/CD18 adhesion to fibrinogen; P05107+P11215; activation, % at 10 µM; actives 0.07% (n = 93,000); K562 CD11b/CD18 adhesion to fibrinogen, ATPlite luminescence;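 active means 10 µM primary screen giving 50% or more activity, confirmed by 40% or more on retest at that dose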
# Target sequence (P05107 whole entry, looked up, other chains not shown): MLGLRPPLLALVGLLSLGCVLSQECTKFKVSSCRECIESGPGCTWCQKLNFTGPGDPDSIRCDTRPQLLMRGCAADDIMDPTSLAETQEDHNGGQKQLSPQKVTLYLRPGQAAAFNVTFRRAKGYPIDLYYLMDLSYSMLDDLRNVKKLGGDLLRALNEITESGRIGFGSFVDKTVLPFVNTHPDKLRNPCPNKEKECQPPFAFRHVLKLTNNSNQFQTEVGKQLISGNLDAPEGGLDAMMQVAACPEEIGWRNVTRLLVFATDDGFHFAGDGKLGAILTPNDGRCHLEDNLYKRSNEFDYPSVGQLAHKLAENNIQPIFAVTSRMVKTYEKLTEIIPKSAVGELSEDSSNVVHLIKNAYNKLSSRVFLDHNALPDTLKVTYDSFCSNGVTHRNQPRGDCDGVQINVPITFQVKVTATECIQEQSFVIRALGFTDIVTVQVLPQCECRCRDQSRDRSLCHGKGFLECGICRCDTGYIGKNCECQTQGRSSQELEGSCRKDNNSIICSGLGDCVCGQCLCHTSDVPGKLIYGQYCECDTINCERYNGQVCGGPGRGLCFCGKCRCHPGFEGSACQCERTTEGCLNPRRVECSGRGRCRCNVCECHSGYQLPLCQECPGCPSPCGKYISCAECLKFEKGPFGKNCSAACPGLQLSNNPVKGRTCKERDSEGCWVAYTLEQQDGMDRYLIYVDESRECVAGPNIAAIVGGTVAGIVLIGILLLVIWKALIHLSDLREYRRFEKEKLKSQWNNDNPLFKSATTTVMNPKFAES
# CYP2C19 inh: inhibitors of human CYP2C19. P33261. CYP2C19 Supersomes, luciferin-H EGE luminescence, 30 min. inhibition, % at 5 µM. actives 21% (n = 96,000). AID 778;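 active means CYP2C19 inhibition above a set limit at 5 µM in the primary screen, cut at about 50% in these data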;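 further: plate controls were negative control wells for no effect and 2.5 mM tranylcypromine positive control for full effect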
# CYP2C9 act: CYP2C9 (human) activation; P11712; recombinant CYP2C9, luciferin-H conversion, luminescence; stronger effect = higher value; factor 1 = untreated enzyme, 0 = blocked; activation factor at 5 µM; actives 1.4% (n = 96,000); AID 1024;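 active means activation factor of 2 or more for CYP2C9 at a 5 µM dose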;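 further: 0 = sulfaphenazole-blocked wells and 1 = vehicle-only wells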
# Mac1 fbg inh: CD11b/CD18-fibrinogen binding inhibition. K562 CD11b/CD18 adhesion to fibrinogen, ATPlite luminescence; Mn2+ added to activate the integrin. inhibition, % at 10 µM. actives 0.54% (n = 93,000);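 active means primary inhibition of 50% or more at 10 µM, then 40% or more on retest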
# CYP2C19 activ: cytochrome P450 2C19 (human) activation. 96,000 tested, under 10 active. P33261. activation factor at 5 µM. recombinant CYP2C19, luciferin-H EGE luminescence; stronger effect = higher value; 0 = fully inhibited enzyme, 1 = untreated enzyme;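 active means activation factor of at least 2 at 5 µM in the primary screen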;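 further: 0 = wells with 2.5 mM tranylcypromine and 1 = vehicle-only wells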
# CYP2C9 inhib: human CYP2C9 inhibition. inhibition, % at 5 µM. CYP2C9 Supersomes, luciferin-H conversion, luminescence. actives 20% (n = 96,000). P11712;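 active means blocking of liver enzyme CYP2C9 beyond about 50% at 5 µM, limit read from the data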
# Numbers without * were called inactive; x = not tested or not shown. In the library only some 28% were active in any assay of this set; here they are far more common.
SMILES,CD11b adhes enh,CYP2C19 inh,CYP2C9 act,Mac1 fbg inh,CYP2C19 activ,CYP2C9 inhib
Cc1ccc(C)c(-n2c(Cc3cccs3)n[nH]c2=S)c1,0.0,x,x,-0.2,x,x
O=C(Nc1ccc(OC(=O)c2ccncc2)cc1)c1ccncc1,x,7.0,0.7,x,0.9,33.8
Nc1nc(-c2ccc(Cl)cc2Cl)cn1N,-2.0,20.3,0.9,-4.0,0.8,9.2
CC1CC(=O)N(CC(=O)Nc2ccc3c(c2)OCO3)c2ccccc2S1 (stereo not drawn),-5.0,43.5,0.7,-6.0,0.6,28.1
CN(C)S(=O)(=O)c1ccc(C(=O)Nc2ccnn2C2CCCCC2)cc1,0.2,-4.3,0.4,4.2,1,62.8*
O=C1CC(NCc2cccs2)C(=O)N1c1ccc(Cl)cc1 (stereo not drawn),-1.8,41.5,1,66.0*,0.6,-3.2
COC(=O)CN(c1ccc(F)cc1)S(=O)(=O)c1ccc2c(c1)OCCO2,-2.0,46.8,0.5,8.5,0.5,54.5*
CCCCc1c(O)nc2ccccn2c1=O,0.4,x,x,-2.7,x,x
O=C(CSc1nnc(-c2cccnc2)n1Cc1ccco1)c1ccccc1,-2.7,24.4,0.8,-7.3,0.8,19.1
Cc1onc(-c2ccccc2Cl)c1C(=O)Nc1ccc2c(c1)OCO2,x,70.8*,0.5,x,0.3,52.6*
O=C(COC(=O)c1ccccc1)c1ccc(Br)cc1,1.5,56.5*,0.9,8.1,0.4,12.9
Cc1ccc(S(=O)(=O)NCC2CCC(C(=O)O)CC2)cc1 (stereo not drawn),x,4.4,0.9,x,1,7.8
CCN1C(=O)c2cccc3c(S(=O)(=O)NCCc4c[nH]c5ccccc45)ccc1c23,-2.4,63.0*,0.2,-0.8,0.4,83.8*
Cc1ccccc1S(=O)(=O)Cc1ccc(C(=O)NC(C)c2ccc3c(c2)OCCO3)o1 (stereo not drawn),1.8,98.7*,0,2.3,0,98.5*
O=C(CCOc1ccccc1)Nc1ccc(S(=O)(=O)N2CCCC2)cc1,-2.3,50.0*,0.1,5.9,0.5,85.8*
C(=N\Nc1nc(-c2ccccc2)cs1)/c1cccnc1,3.8,92.9*,0.1,1.7,0.1,88.7*
Cc1nnc(SCCn2c(N3CCN(C)CC3)nc3c2c(=O)[nH]c(=O)n3C)s1,-1.0,0.5,0.9,-11.2,1,10.1
CS(=O)(=O)N(CC(=O)Nc1ccccc1Sc1ccccc1)c1ccc(F)cc1,-3.7,27.8,0.4,23.6,0.7,60.8*
COc1ccc(-n2c(CNC(=O)c3cc(OC)c(OC)c(OC)c3)n[nH]c2=S)cc1,-1.6,3.9,1,2.3,1,-0.7
O=C(COc1cccc(C(F)(F)F)c1)NCCCN1CCCC1=O,-2.5,16.3,0.7,-1.5,0.8,25.5
CCc1ccc(CCC(=O)Nc2ccccc2C(=O)O)o1,-3.5,13.3,0.5,-3.8,0.9,52.2*
O=C(O)CCN1C(=O)C(=C2CCCCCC2)SC1=S,-2.2,8.4,0.7,1.4,0.9,33.2
CCCn1cnc2cc(NCc3cccc(OC)c3)ccc21,x,59.1*,0.7,x,0.4,34.8
CCOc1ccc(Nc2nc(Cc3nnc(SCC(=O)NCc4ccco4)n3CC)cs2)cc1,-3.8,34.7,0.4,22.7,0.7,55.0*
O=C(Nc1ccccc1-c1ccccc1)c1ccc(NC(=O)c2ccco2)cc1,-1.8,53.0*,0.5,5.8,0.5,48.3
SMILES,CD11b adhes enh,CYP2C19 inh,CYP2C9 act,Mac1 fbg inh,CYP2C19 activ,CYP2C9 inhib
CCc1nc(SCC(=O)c2ccc(C)c(C)c2)n[nH]1,-1.0,97.4*,2.3*,-11.0,0,-132.7
O=C(OCN1C(=O)c2ccccc2C1=O)c1ccccc1,0.7,68.1*,1.6,-4.6,0.3,-61.1
O=C(Cn1c(C(F)(F)F)nc2ccccc21)c1ccc(Cl)cc1,-5.5,99.6*,0.6,1.0,0,43.9
Cc1cc(NC(=O)c2c(-c3ccccc3Cl)noc2C)no1,-0.1,15.2,0.7,-3.2,0.8,30.9
O=C(Cc1cccs1)N(Cc1cccs1)C1(C(=O)NC2CCCCC2)CCCCC1,-3.7,-6.5,1.2,2.4,1.1,-19.2
CC1(N2CCOCC2)CC2(O)C(=[N+]1[O-])CCc1c2no[n+]1[O-] (stereo not drawn),-1.0,0.4,1,-6.2,1,-0.1
O=C(OCC(=O)N1CCN(C(=O)c2ccco2)CC1)c1cc(=O)c2ccccc2o1,1.0,-4.8,1,-5.1,1,4.6
Cc1ccsc1/C=N/n1c(COc2ccccc2)n[nH]c1=S,2.4,x,x,27.4,x,x
c1ccc(-c2ccnc3nc(N4CCN(c5ccccc5)CC4)nn23)cc1,x,28.2,0.7,x,0.7,31.3
COc1ccc2c(CC#N)c[nH]c2c1,-1.6,19.5,1.1,0.4,0.8,-9.8
Cc1ccc2c(CSc3nnc(N)s3)cc(=O)oc2c1,-1.0,84.8*,0.6,-4.6,0.2,39.9
COc1cc2c(cc1NC(=O)CN1CCN(S(=O)(=O)c3ccccc3F)CC1)oc1ccccc12,-3.6,17.5,0.7,-35.7,0.8,29.3
COC(=O)c1ccc(Oc2nc(Nc3ccccc3)nc(N(C)C)n2)cc1,-2.2,36.1,0.5,4.3,0.6,52.1*
COc1ccc(NC(=O)c2ccc(C)cc2Cl)c([N+](=O)[O-])c1,0.8,34.6,3.6*,-0.2,0.7,-258.8
O=C(NC(c1ccccc1)c1c(O)ccc2ccccc12)c1ccccc1Cl (stereo not drawn),x,75.8*,0.1,x,0.2,93.1*
COC(=O)c1cc(-c2c(C)oc3cc(OC)ccc3c2=O)c(C)o1,-2.3,-13.8,1,-4.7,1.1,1.0
CCOc1c(Cl)cc(CNC(C)(C)CC(C)(C)C)cc1OC,-0.7,90.9*,1,4.9,0.1,-4.6
O=C(NCCc1c[nH]c2ccccc12)c1ccc(-n2cnnn2)cc1,x,52.6*,3.1*,x,0.5,-211.4
COc1ccc(S(=O)(=O)N/N=C(/C)c2cccc(NC(=O)c3ccccc3Cl)c2)cc1,17.6,97.2*,0,10.5,0,95.1*
CCCCNC(=O)c1cc2nc3c(c(C(F)(F)F)n2n1)CCc1ccccc1-3,x,3.1,0.8,x,1,20.6
Cc1cc(C)c(C#N)c(SCC(=O)NC(C)(C)C)n1,8.8,39.7,0.8,1.7,0.6,18.9
